Data: PubChem BioAssay (EPA / NIEHS)
Activity calls are given as the source filed them. Rule for the calls: active = hit-call score of the fitted dose curve at least 0.9, where 1 is the maximum; inactive = score below 0.9.

What follows are compounds tested against Signal transducer and activator of transcription 3 (Homo sapiens) (UniProt P40763) (assay: ATG_STAT3_CIS: Attagene CIS-FACTORIAL HepG2 Assay for human Signal Transducer and Activator of Transcription 3 (STAT3) (AID 2282963)). Conditions: HepG2, Attagene cis-factorial STAT3 reporter transcription; actives raise or lower the signal.
Chain of Signal transducer and activator of transcription 3 (Homo sapiens) (P40763 whole entry, looked up): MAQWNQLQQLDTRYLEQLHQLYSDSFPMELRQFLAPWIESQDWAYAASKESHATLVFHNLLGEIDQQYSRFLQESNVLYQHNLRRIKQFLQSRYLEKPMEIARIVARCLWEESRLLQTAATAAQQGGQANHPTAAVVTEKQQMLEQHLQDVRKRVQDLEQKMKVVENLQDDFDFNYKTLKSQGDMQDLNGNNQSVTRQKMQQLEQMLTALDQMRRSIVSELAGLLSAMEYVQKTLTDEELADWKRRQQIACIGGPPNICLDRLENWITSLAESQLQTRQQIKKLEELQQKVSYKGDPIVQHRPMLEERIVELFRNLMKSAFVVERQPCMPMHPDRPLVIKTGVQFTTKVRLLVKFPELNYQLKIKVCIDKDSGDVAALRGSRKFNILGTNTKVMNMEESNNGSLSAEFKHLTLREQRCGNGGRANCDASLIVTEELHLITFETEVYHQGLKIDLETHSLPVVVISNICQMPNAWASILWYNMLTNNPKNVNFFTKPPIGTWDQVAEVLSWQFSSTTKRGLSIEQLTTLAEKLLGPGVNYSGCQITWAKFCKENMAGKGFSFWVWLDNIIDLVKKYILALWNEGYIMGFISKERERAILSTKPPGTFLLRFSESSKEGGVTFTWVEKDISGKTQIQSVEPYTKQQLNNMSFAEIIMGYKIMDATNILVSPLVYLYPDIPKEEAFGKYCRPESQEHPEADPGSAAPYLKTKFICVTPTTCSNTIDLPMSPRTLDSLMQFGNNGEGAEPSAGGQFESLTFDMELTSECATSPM
Procedure: ATG_CIS is a cell-based, multiplexed-readout assay that uses HepG2, a human liver cell line, with measurements taken at 24 hours after chemical dosing in a 24-well plate.ATG_STAT3_CIS is one of 52 assay component(s) measured or calculated from the ATG_CIS assay. It is designed to make measurements of mRNA induction, a form of inducible reporter, as detected with fluorescence intensity signals by Reverse transcription polymerase chain reaction (RT-PCR) and Capillary electrophoresis technology.Data from the assay component ATG_STAT3_CIS was analyzed into 1 assay endpoint. This assay endpoint, ATG_STAT3_CIS, was analyzed with bidirectional fitting relative to DMSO as the negative control and baseline of activity. Using a type of inducible reporter, measures of mRNA for gain or loss-of-signal activity can be used to understand the reporter gene at the transcription factor-level as they relate to the gene STAT3. Furthermore, this assay endpoint can be referred to as a primary readout, because this assay has produced multiple assay endpoints where this one serves a reporter gene function. To generalize the intended target to other relatable targets, this assay endpoint is annotated to the dna binding intended target family, where the subfamily is stat protein.
Human liver HepG2 cells are transiently transfected with multiple reporter transcription units (MRTUs) in 6-well plates using FuGene 6 reagent (Roche; 3 ml FuGene/1 mg DNA). The MRTU constructs are regulated by a cis-regulating element (promoter). […] A major difference between the CIS and TRANS system is that in CIS activities of endogenous TFs are measured, whereas the TRANS assay evaluates changes in activities of exogenous, chimeric NR-Gal4 proteins. […] At the end of 24 hour incubation, total RNA was isolated using TriZol reagent (Invitrogen). The isolated RNA is then reverse-transcribed using oligo(dT) primer and Mo-MLV reverse transcriptase (Invitrogen) with DNAse I (Ambion) treatment for 30 min. The one-tenth of the produced cDNA was amplified by PCR using Taq DNA polymerase (Invitrogen) and two reporter sequence-specific primers. The PCR products were fluorescently labeled by primer extension with 6-arboxyfluorescein (6-FAM) 5'-labeled reporter sequence-specific primer (2 min at 95 C, 20 s at 68 C and 10 min at 72 C) and these products were digested with 5U of HpaI (New England Biolabs) for 2h at 37 C. The fragments were purified using Qiaquick PCR columns (Qiagen), analyzed on an ABI 3130xL genetic analyzer (Applied Biosystems) with peak positions identified by using a set of X-rhodamine (ROX)-labeled MapMarker1000 molecular weight standards (BioVentures). The raw capillary electrophoresis data was processed using Attagraph software (Attagene).

outcome, inactive:
CN(C)C(=N)N=C(N)N
CN(CCOc1ccc(CC2SC(=O)NC2=O)cc1)c1ccccn1 (stereo not given)
CC(C)=CCCC(C)=CCCC(C)=CCO
C=C(C)C(=O)NCCCN(C)C
CC1COc2ccccc2N1C(=O)C(Cl)Cl (stereo not given)
CC(C)(CO)[N+](=O)[O-]
CCCCCCCCCCCCCCCC(=O)OC[C@H](O)[C@H]1OC(=O)C(O)=C1O
CC(C)C[C@H]1C(=O)N2CCC[C@H]2[C@]2(O)O[C@](NC(=O)[C@@H]3C=C4c5cccc6[nH]c(Br)c(c56)C[C@H]4N(C)C3)(C(C)C)C(=O)N12
CC(C)(C)C(=O)c1ccccc1
C=C(C)[C@@H]1CCC2=CC(=O)C[C@@H](C)[C@]2(C)C1
O=C(O)CCCCC1CCSS1 (stereo not given)
CCC(O)CO (stereo not given)
CCCCCCCCCCCCCCCC(=O)O
C=C(C)[C@@H]1CC[C@@H](C)C[C@@H]1O
CC1CC(OC(=O)c2ccccc2O)CC(C)(C)C1 (stereo not given)
C=O
O=C(O)c1cn(-c2ccc(F)cc2)c2cc(N3CCNCC3)c(F)cc2c1=O
COC(=O)c1ccc(C)cc1
CC(CCO)CCCC(C)(C)O (stereo not given)
CCCCCCC#CC(=O)OC
CN1Cc2c(N)cccc2C(c2ccccc2)C1 (stereo not given)
O=C1O[C@@H]2[C@@H](O)[C@H](O)O[C@@H]2[C@H]1O
Clc1ccc(Cl)c(Cl)c1Cl
CCCCCOC(=O)CCC
Cc1ccccc1C=O
C=C[C@@H](C)CCC=C(C)C
CC(C)(C#N)c1cc(Cn2cncn2)cc(C(C)(C)C#N)c1
COc1ccc(Nc2ccccc2)c(C)c1
C=C[Si](OCC)(OCC)OCC
C[C@H]1C[C@H]2[C@@H]3CCC4=CC(=O)C=C[C@]4(C)[C@@]3(F)[C@@H](O)C[C@]2(C)[C@@]1(O)C(=O)COP(=O)(O)O
CCCCCCCCCCCCCCCCCC(=O)OCC(CC)CCCC (stereo not given)
CC(C)[C@H]1CC[C@@H](C)CC1=O
CCCC(=O)OCCC(C)CCC=C(C)C (stereo not given)
O=C(Nc1ccccc1)c1cc([N+](=O)[O-])ccc1Cl
CNC[C@H](O)c1cccc(O)c1
CCCC/C=C\CCCCCCCCCC=O
CCCCCCCCCCCCOCCO
Nc1cc(Cl)c(O)c(Cl)c1
CC(C)=CCC/C(C)=C/COC=O
c1ccc(CCCc2ccccn2)cc1
